DT40 TDP1 no CPT: qHTS for Inhibitors of human tyrosyl-DNA phosphodiesterase 1 (TDP1): qHTS in cells in absence of CPT; 15% of 420,000 active; DT40 Tdp1-/- hTDP1 cells, no CPT, ATP luminescence, 48 h; Potency, µM (doses to about 46.2 µM), for the others: at the highest dose activity change, negative = growth inhibition, most hits filed as inhibitors; AID 686978, 2013; also: potency is read from the fitted curve at half-maximal effect; nearly all actives have a fitted effect of over 55% in size
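Compound effects on proliferation are scored in DT40 Tdp1-/-;hTDP1 cells in the absence of CPT. ATP levels (CellTiter-Glo luminescence) are recorded after a ≥48 hr, 37 °C incubation.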
HT1080NT lethal: kills 2HG-producing HT-1080-NT fibrosarcoma cells. HT-1080-NT fibrosarcoma viability, CellTiter-Glo ATP luminescence, 48 h. Potency, µM (titrated, usually from 46.1 µM), for inactives: top-dose activity, negative = less viability, actives largely listed as cytotoxic. 1.6% of 360,000 active;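 also: NT is the 2HG producing partner of a matched IDH1 knockdown line; potency is read from the fitted curve at half-maximal effect; 0% = DMSO-treated cells and -100% = media-only wells without cells; nearly all actives have a fitted effect of over 55% in size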
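Luminescent CellTiter-Glo readout after 48 hours of compound exposure at 37 degrees C defined viability of HT-1080-NT cells. Activity was normalized to DMSO wells and cell-free media wells; concentration-response curves were fitted and assigned curve classes.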
ELG1 DNA repair: blocks ELG1-dependent DNA repair in HEK293T cells | HEK293T ELG1-luciferase reporter, luminescence, 16 h; DNA damage induced by 5-fluorouridine | Potency, µM (highest dose often 46.1 µM), without a hit: at the highest dose activity change, negative = inhibition, hits mostly inhibitors | 2.3% of 330,000 active | AID 504467; also: potency is read from the fitted curve at half-maximal effect; nearly all actives have a fitted effect of over 55% in size
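Overnight (16 hr) co-exposure of 2,000 cells/well to 5-fluorouridine and compound at 37 °C preceded detection. Luciferase was quantified via ONE-Glo luminescence; loss of signal denotes inhibition.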
HT1080 IDH1KD tx: kills HT-1080 cells with IDH1 knockdown; HT-1080 IDH1 knockdown viability, ATP luminescence, 48 h; Potency, µM (highest dose often 46.1 µM), for the others: top-dose activity, negative = toxicity, most hits filed as cytotoxic; 2% of 360,000 active;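 also: potency is read from the fitted curve at half-maximal effect; 0% = DMSO wells and -100% = cell-free medium wells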
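Assay cells: HT-1080 with IDH1 knockdown, 750 per well, RPMI/5% FBS. Exposure: 48 h at 37 °C following 2 h pre-incubation. Read: CellTiter-Glo luminescence; fitted concentration-response, curve class assigned.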
DT40 TDP1 CPT: growth inhibition of DT40 Tdp1-/-;hTDP1 cells with camptothecin (screen for TDP1 inhibitors); chicken DT40 Tdp1-/-;hTDP1 cells + 20 nM CPT, ATP luminescence, 48 h; Potency, µM (top dose mostly 46.2 µM), without a hit: at the highest dose activity change, negative = growth inhibition, actives largely listed as inhibitors; 12% of 420,000 active; AID 686979; also: potency is read from the fitted curve at half-maximal effect; nearly all actives have a fitted effect of over 55% in size
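Chicken DT40 Tdp1-/- cells stably complemented with human TDP1 were seeded at 400 cells/well in medium containing 20 nM camptothecin, exposed to pin-transferred compounds, and grown at 37 °C for at least 48 hr. Viability was read as ATP luminescence.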
IL-1B inflam inh: inflammasome signaling inhibition, IL-1 beta readout; THP-1 LPS/ATP IL-1B secretion, AlphaLISA, 16 h; active compounds read low; activity change, % at 57.5 µM; 4.7% of 360,000 active; AID 743279; in the data active = activity change below about -50%; inconclusive = mostly about -30% to -49%
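Secreted IL-1B measured by AlphaLISA bead assay after 16 h compound exposure of THP-1 cells; compounds (final up to 57.5 uM) added 1 h before LPS (250 ng/mL) and ATP (1.25 mM) stimulation; lower signal means less secretion.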
Starred values were filed as active, the others as inactive; ? = inconclusive; · = no result shown; [ ] = remark or other dose. A selection: hits, their analogues and other compounds. The true share with any hit is near 19%. Unless noted, calls follow the shape of the dose curve; as a rule, active = well fitted curve in the direction sought with a large enough effect; inconclusive = small, poorly fitted or top-dose-only effect, or another doubt; inactive = no such curve, though single readings can be large; an effect the other way counts as inactive or inconclusive. Unless noted, % is scaled to controls: 0 for no effect and ±100 for the full control effect.

SMILES | DT40 TDP1 no CPT | HT1080NT lethal | ELG1 DNA repair | HT1080 IDH1KD tx | DT40 TDP1 CPT | IL-1B inflam inh
O=C(Oc1c(CN2CCOCC2)cc(Cl)c2cccnc12)c1cccs1 | 4.6µM* | 2.9µM* | ? | 3.7µM* | 4.1µM* | -58*
Cc1ccc2c(c1)cc(CN(Cc1ccco1)S(=O)(=O)c1ccccc1)c1nnnn12 | 21µM* | -1% | ? | 0% | 13µM* | 31
Cc1cc2oc(=O)cc(-c3cc4ccccc4o3)c2cc1O | 23µM* | 4% | -5% | 0% | 26µM* | 0
CC(C)(Cc1ccc(O)cc1)NC(=O)CC(=O)N/N=C/c1ccc(Cl)cc1 | 18µM* | ? | -19% | -22% | ? | -4
CC(OCC(O)CN1CCN(S(=O)(=O)c2ccc(Cl)cc2)CC1)c1ccc(Cl)cc1 (configuration not stated) | 10µM* | -10% | · | -21% | 12µM* | -23
CN(CC(=O)NCc1ccc(F)cc1)CC(=O)Nc1ccc(Cl)c(C(F)(F)F)c1 | 21µM* | ? | ? | ? | 23µM* | -69*
Cc1nc2cnc(OCc3ccccc3)nc2n(Cc2ccc(F)cc2)c1=O | -12% | · | · | · | 3% | ·
COc1ccc(S(=O)(=O)N2CCOC2CNC(=O)C(=O)NCc2ccccn2)cc1OC (configuration not stated) | 6% | 5% | · | 3% | ? | -15
Cc1ccc2c(c1)C(=O)C(=O)N2c1ccc(Cl)cc1 | ? | 3% | 15% | -1% | ? | -2
CN(CC(=O)Nc1ccccc1Cl)C(=O)c1ccc(N2C(=O)CCC2=O)cc1 | 3% | 1% | -3% | -13% | 3% | 5
COc1cc(N/C(N)=N/c2nc(C)cc(C)n2)c(OC)cc1Cl | 18µM* | -18% | -5% | -12% | 15µM* | ?
CCOc1cc(/C=N/NC(=O)CN2CCOCC2)ccc1OCc1ccccc1 | ? | -1% | 1% | 10% | -18% | 0
CCN(c1ccccc1)S(=O)(=O)c1ccc(N2CCN(c3ccc(OC)cc3)CC2)nc1 | ? | 1% | ? | -1% | 12µM* | -10
Cc1ccccc1Nc1nnc(SCc2cc(=O)n3ccsc3n2)s1 | 16µM* | -3%[9.24 µM] | ? | ? | ? | 0
CCC(=O)N(Cc1cc2c(C)cc(C)cc2[nH]c1=O)C1CCCCC1 | ? | -16% | ? | -12% | ? | -14
O=C(NCc1ccccn1)c1cccc(S(=O)(=O)NCc2ccccc2)c1 | -26% | 0% | 19% | 15% | -5% | 2
Nc1ccc(N2CCN(C(=O)c3cccs3)CC2)cc1 | 15µM* | -1% | ? | -1% | ? | -4
O=C(C[n+]1cc(-c2ccc(Cl)c(Cl)c2)n2c1CCC2)N1c2ccccc2Sc2ccccc21 | 23µM* | ? | -16% | ? | 16µM* | -25
COc1cc(OC)c(N(C)C(=O)c2c(C)oc3ncn(CC(C)C)c(=O)c23)cc1Cl | -27% | · | · | · | -12% | ·
CSc1nc(NCCOC(C)=O)c(C#N)c(-c2ccc(C(C)(C)C)cc2)n1 | 16µM* | · | · | · | ? | ·
CN1CCN(c2ncc3c(n2)CCN(Cc2cc(Br)cs2)C3)CC1 | ? | · | · | · | 16µM* | ·
CCOC(=O)c1nn(-c2ccc(OCC)cc2)c2nc(-c3ccco3)c(C#N)c(=O)n12 | 23µM* | -2% | 9% | 8% | ? | 5
COc1ccc(CCNc2nc(-c3ccccn3)cs2)cc1OC | 12µM* | ? | 18µM* | 3% | 16µM* | 8
COc1cc2c(=O)c(C(=O)c3ccc(C)c(C)c3)cn(Cc3ccccc3)c2cc1OC | ? | · | · | · | 15µM* | ·
Cc1cccc(NC(=O)CC2C(=O)NCCN2C(=S)Nc2ccccc2)c1 (configuration not stated) | -1% | -1% | 10% | -6% | -1% | -61*
SMILES | DT40 TDP1 no CPT | HT1080NT lethal | ELG1 DNA repair | HT1080 IDH1KD tx | DT40 TDP1 CPT | IL-1B inflam inh
COc1ccc(S(=O)(=O)N(C)CC(=O)Nc2ccc(C)cc2)cc1OC | ? | -4% | 5% | -2% | 23µM* | -14
CCOc1c(Br)cc(CNC2CCCCCCC2)cc1OC | 15µM* | -15% | -19% | -17% | 21µM* | -94*
CC(C)C(=O)Nc1cccc(C(=O)Nc2cc([N+](=O)[O-])ccc2Cl)c1 | ? | 13% | ? | -5% | -26% | -3
Cc1ccc2c(=O)cc(C(=O)Nc3sc4c(c3C(=O)NCc3ccco3)CCC4)oc2c1 | -22% | · | · | · | -6% | ·
COC(=O)c1ccn(CC(=O)NC2CCCCC2)n1 | -19% | 0% | ? | 0% | 1% | 9
CCC(CC)NCC(O)COc1ccc(Br)cc1 (configuration not stated) | 21µM* | 0% | 0% | -16% | ? | -52*
NC(=O)c1nc(-c2ccc(F)c(F)c2)nc2c1[nH]c(=O)n2-c1cccc(Cl)c1 | -17% | · | · | · | ? | ·
CCn1c(CN2CCCCC2)nc2cc(S(=O)(=O)N3CCCCC3)ccc21 | ? | -1% | -2% | -1% | ? | 15
O=C(C1=C[C@H](C2CCCCC2)C[C@H](OCc2ccc(CO)cc2)O1)N1CCOCC1 | ? | 5% | -13% | 8% | ? | 8
CC(=O)Nc1ccc(S(=O)(=O)CC(=O)CS(=O)(=O)c2ccc(NC(C)=O)cc2)cc1 | ? | -4% | · | -3% | -8% | 0
CCc1nc2ccc(C(=O)NCc3ccc4c(c3)OCO4)cn2c1N(CC)Cc1cccc(Br)c1 | ? | ? | · | -2% | ? | ?
CC#CC[N+](C)(C)CCCCCCCC | 9.2µM* | -2% | ? | -10% | 12µM* | -2
CCOC(=O)c1cnc2ccc(C(=O)OC)cc2c1Nc1ccc(OCc2ccccc2Cl)cc1 | ? | · | · | · | -12% | ·
COc1cccc(NC(=O)c2ccc3c(O)c(S(=O)(=O)c4ccccc4)c(=O)[nH]c3c2)c1 | ? | 4% | 12% | 6% | 23µM* | 1
CC(=O)N(C)c1ccc(NC(=O)N2CCOCC2)cc1 | 1% | 11% | 9% | 18% | 13% | 19
O=C(CNC(=O)C1(c2ccccc2)CC1)Nc1ccc(F)c(F)c1 | -13% | -2% | 4% | -1% | -21% | -3
CCOc1cc(Br)c(C2C(C(=O)OC)=C(C)NC3=C2C(=O)c2ccccc23)cc1OCC (configuration not stated) | 23µM* | · | · | · | 4.6µM* | ·
